Laboratory results from ChEMBL document CHEMBL4888484, “Replenishing the malaria drug discovery pipeline: Screening and hit evaluation of the MMV Hit Generation Library 1 (HGL1) against asexual blood stage Plasmodium falciparum ,using a nano luciferase reporter read-out” (2022).
The whole screen tested about 150,000 compounds, of which about 540 (0.36%) showed an effect of 50% or more. Many of the other results were omitted from the sample, so strong results are more common in it than they were.

test system: Plasmodium falciparum; assay: Primary screen in NF54 nanoGlo assay, in single point, at 2uM, 72h; a lower Z score goes with more inhibition; type: functional, Erythrocyte; settings: timepoint 72 hour

| SMILES | % Inhibition [%] | Z score |
| --- | --- | --- |
| C[C@H](NC(=O)c1cc(C(F)(F)F)n[nH]1)c1n[nH]c(N)n1 | -2 | 0.47 |
| Cc1nn(C(C)(C)C)c2nc(C3CC3)cc(C(=O)N(C)Cc3cccc(C#N)c3)c12 | -7 | 1.44 |
| CN(CCCn1ccnc1)C(=O)c1ccnc(N(C)C)c1 | -12 | 1.13 |
| COc1ccccc1-c1cn[nH]c1-c1ccc(OCc2cc(C)ccc2C)cc1O | 0 | 0 |
| CCOc1cc2c(cc1CN1CCN(C)[C@]3(CCC(=O)N(C)CC3)C1)CCC2 | -10 | 1.92 |
| CN(C)c1ccc(C(=O)Nc2ccccc2-c2cn3c(n2)CCCC3)nn1 | -10 | 1.93 |
| CC(=O)N[C@@H]1CN(Cc2nccn2Cc2ccccc2)C[C@H]1c1nccn1C | 30 | -1.12 |
| CC(c1ccccc1)N1C(=O)c2ccccc2C1c1c[nH]c2ccccc12 (stereo not drawn) | 43 | -5.38 |
| COC1(C)CCN(C(=O)c2ccon2)CC1 | -4 | 0.52 |
| Cn1nnc(CNC[C@H](O)c2ccc(Cl)c(Cl)c2)n1 | 5 | -1.08 |
| CCS(=O)(=O)Nc1ccnn1[C@@H](C)C1CC1 | 3 | -0.45 |
| C[C@H](NC(=O)CNC(C)(C)C)c1ccc(F)cc1F | -4 | 0.48 |
| Cc1ccc(S(=O)(=O)c2c(NS(=O)(=O)c3ccc(F)cc3)n(C[C@H]3CCCO3)c3nc4ccccc4nc23)cc1 | 6 | -0.71 |
| CN1CC2(CCN(Cc3ccccc3OCCc3ccccc3)CC2)CC1=O | 0 | -0.02 |
| CC1=CC(=[N+](CCO)CCO)C=C/C1=C(\c1ccc(N(CCO)CCO)cc1C)c1ccccc1Cl | 86 | -10.15 |
| COCCNc1c(-c2ccccc2)nc2sc(C(=O)NCc3cccnc3)c(C)n12 | -31 | 3.13 |
| CNc1nc(Nc2ccc3c(c2)OCCO3)nc2ccccc12 | 89 | -16.08 |
| Cn1nccc1[C@@H](O)CNC(=O)C1(c2cccnc2)CC2(CCC2)C1 | -8 | 1.59 |
| COCCN1CCC(CN(Cc2ccncc2)Cc2nc3ccc(F)cc3[nH]2)CC1 | 0 | 0.04 |
| Oc1nc(N2CCOC3(CCCC3)C2)ncc1F | 55 | -9.19 |
| O=C(O)CCC(=O)NC1=NN2C(=NC(c3ccccc3)=C[C@H]2c2ccc(Cl)cc2)N1 | -39 | 4.56 |

| SMILES | % Inhibition [%] | Z score |
| --- | --- | --- |
| CC1(C)C2CCC1(C)C(OC(=O)CN1CCCCCC1)C2 (stereo not drawn) | 0 | -0.02 |
| CON1CCC(C(=O)NC2c3ccccc3CCC2C)CC1 (stereo not drawn) | 0 | -0.03 |
| O=C(CC1CCCCC1)NCC1CCN(c2cc(-c3cccnc3)n[nH]2)CC1 | -17 | 1.71 |
| O=C1C[C@@H](C(=O)N2CC(Cc3ccoc3)C2)NC(=O)N1 | -12 | 1.39 |
| COc1ccc(CC(=O)N2CC3(C[C@H](N4CCN(C)CC4)CO3)C2)cc1 | -7 | 1.04 |
| O=C(N[C@@H]1CN(Cc2ccc(CO)o2)CCC[C@H]1O)c1ccc(OCc2ccccc2)cc1 | 26 | -2.94 |
| Cc1ccnc(Nc2ccc(N3CCNCC3)nn2)c1 | 56 | -6.55 |
| CC(=O)NC[C@H]1CN(c2ccnc(C(C)(C)C)n2)CCO1 | -12 | 1.4 |
| CCCC(C)NC(=O)C(C)NC1CCN(C(C)=O)CC1CC (stereo not drawn) | -2 | 0.22 |
| CC(C)c1nnc(C2CCN(C(=O)c3c[nH]c4ccccc34)CC2)o1 | 11 | -1.46 |
| Cc1noc(C)c1CC(=O)N1CCCCCC1 | -23 | 2.1 |
| CC(C)Cc1ccc(CN2CCN([C@H]3CCNC3)CC2)s1 | -6 | 0.81 |
| CC1(C(=O)N2CC3CCCCC3C2)CCCC1 (stereo not drawn) | -24 | 2.4 |
| COc1ccccc1-c1nnc2c3ccc(Cl)cc3nc(N3CCN(C(=O)c4ccc(C)cc4)CC3)n12 | -13 | 1.38 |
| CCc1nc2cc(N3CCC(C(=O)N[C@@H](C)CC)CC3)cnc2nc1CC | -9 | 1.42 |
| c1ccc(-c2nnc(-c3cccnc3NCc3cccs3)o2)cc1 | -5 | 0.8 |
| CCOC(=O)C1(C(=O)NCc2cc(C)on2)CCCC1 | 7 | -0.84 |
| Cc1ccc(S(=O)(=O)c2cn(CC(=O)Nc3ccc(C)c(C)c3)c3nc(C)ccc3c2=O)cc1 | -12 | 1.24 |
| COC(C)[C@H](C)NCC(C)c1ccccc1 (stereo partly drawn) | 73 | 1.55 |
| O=C(Nc1ccccc1C(=O)N1CCCCC1)[C@H]1CCCN(S(=O)(=O)c2cccs2)C1 | 3 | -0.58 |
| CC(=O)Nc1ccnc(Cc2ccccc2)n1 | -8 | 1.29 |

| SMILES | % Inhibition [%] | Z score |
| --- | --- | --- |
| CNc1nc(NCc2ccccc2)nc2ccccc12 | 81 | -8.4 |
| Cc1sc2ncnc(Nc3ccc4c(c3)OCO4)c2c1C | -3 | 0.37 |
| Cc1ncsc1C(=O)N1CCC2(CCCCC2)C1 | 37 | -5.42 |
| CCc1ncc(CN2CCC[C@H](NC(=O)CN3CCOC3=O)CC2)cn1 | 9 | -1.74 |
| COc1cc2ncc3c(-c4ccc(C)c(C)c4)n[nH]c3c2cc1OC | 51 | -4.04 |
| CO[C@@H]1CCC[C@@H]2CN(C(=O)C3(c4ccccc4)CCCC3)C[C@@H]21 | -4 | 0.35 |
| Cc1ccc(C(=O)Nc2c(C)nc(N3CCOCC3)nc2C)cc1C | 13 | -2.05 |
| COc1cccc(CCn2ccnc2C(C)C)c1 | -4 | 0.93 |
| CCc1cc(C(=O)N2CC[C@@]3(CCCN(Cc4cccc(OC)c4)C3)C2)on1 | -5 | 0.79 |
| Cc1ccc(C)c(C(=O)N[C@@H](C)c2nc(-c3cccnc3)cs2)c1 | 0 | -0.01 |
| O=C(CN1C(=O)CCC1=O)N1CCN(S(=O)(=O)c2ccc(Br)cc2)CC1 | -14 | 1.24 |
| O=C(NCC1CC1)c1ccc2[nH]c3c(c2c1)CCCCC3 | -12 | 1.65 |
| Cc1ccc2c(c1)C(=O)N1CCCC1C(=O)N2CC(=O)NCC1CCCO1 (stereo not drawn) | -1 | 0.1 |
| O=C(Cn1ncn2nc(-c3ccccc3)cc2c1=O)N1CCCCC1 | -20 | 1.75 |
| O=C1NC(=O)c2ccc3c4c(ccc1c24)C(=O)N(c1ccccc1)C3=O | 73 | -8.98 |
| CCc1nccc(CN2CCC[C@H](CS(C)(=O)=O)C2)n1 | -20 | 2.11 |
| O=C(Nc1ccc(-c2onc3c2CCCC3)cc1)c1c(Cl)cc(Cl)cc1Cl | -2 | 0.3 |
| O=C(NC1CCC(N2C(=O)CCC2=O)CC1)C1CC1C1CCCCC1 (stereo not drawn) | -7 | 0.72 |
| CC[C@H](C)[C@@H](CN(C)C)NC(=O)CCc1ccncc1 | 20 | -2.58 |
| Cc1c(F)cccc1NC(=O)N1CCN(C2=CC3=N[C@@H](C)CN3C=N2)CC1 | 57 | -7.99 |
| CCC(CC)C(=O)Nc1cc(C2CC2)nn1-c1nc(-c2ccccc2)cc(=O)[nH]1 | 69 | -9.47 |

| SMILES | % Inhibition [%] | Z score |
| --- | --- | --- |
| Cc1ccccc1C(=O)N(Cc1ccc(F)cc1)c1cccc(CC(=O)NCCN2CCCC2)c1 | 6 | -0.6 |
| CN(Cc1ccc2ccn(C)c2c1)C[C@H]1CCCCO1 | -2 | 0.4 |
| Clc1cccc(CNCCCNc2ccncc2)c1Cl | 67 | -8.81 |
| Cc1noc(Cl)c1CC(=O)N1CCCC(C)(C)CC1 | 44 | -6.85 |
| Cc1ccc(N(C)C(C)C)c(C(=O)NC[C@H]2CCC3(CCOCC3)O2)c1 | -1 | 0.19 |
| Cc1cc(CN(C)C(=O)[C@H]2CC(=O)N(c3ccccc3)C2)no1 | -3 | 0.62 |
| C=CCOC1CCN(C(=O)CCN2CCOC2=O)CC1 | -4 | 0.57 |
| Cc1cc(S(=O)(=O)N(C)CCC(=O)O)sc1C | -30 | 2.75 |
| C[C@@H](c1cccnc1)N(C)CC(=O)Nc1nccs1 | 9 | -1.03 |
| Cc1onc(-c2ccccn2)c1C(=O)NC1CCCCC1 | 12 | -2.28 |
| COc1ccc(CCc2nc(NC(=O)C(C)C)n[nH]2)cc1OC | 13 | -1.63 |
| CCc1ccc([C@H]2NCCc3[nH]cnc32)nc1 | 55 | -5.21 |
| CCC1=Nc2ccccc2N=C(NC(=O)c2ccc(F)cc2)[C@H]1c1ccc(OC)c(OC)c1 | -11 | 1.75 |
| Cc1cccc2ncnc(N(C)C3CC[S+]([O-])CC3)c12 (stereo not drawn) | 3 | -0.52 |
| COc1cc(=O)n2c(c1C(=O)NC1CCN(Cc3ccccc3)CC1)CCCCC2 | -8 | 0.91 |
| Cc1cccc(CN(C(=O)C2CCCC2)c2ccc(CC(=O)NCCN3CCCC3)cc2)c1 | 20 | -2.23 |
| Cc1ccc(NC(=O)c2c(C)nc3sc(C(=O)NCc4ccccc4)c(N)c3c2-c2ccccc2Cl)c(C)c1 | 90 | -8.85 |
| COc1cccc(-c2nc(C)c(C(=O)NC[C@@H]3CCCN4CCCCC34)s2)c1 (stereo partly drawn) | -1 | 0.17 |
| CC1(C2CC2)CCN(C(=O)c2csnn2)CC1 | 2 | -0.37 |
| COc1ccc2[nH]c3c(c2c1)CC(C(=O)O)NC3c1ccc(OC)c(CN2CCN(c3ccccc3F)CC2)c1 (stereo not drawn) | 74 | -11.3 |
| CN(Cc1cccc(N(C)C)c1)Cc1csc(-c2ccoc2)n1 | -5 | 0.54 |
